Source: PubChem BioAssay (National Center for Advancing Translational Sciences (NCATS))
Sampled rows, rich in hits. Any-hit rate of the full collection: about 9%.
PLK1 PBD inh: inhibitors of human PLK1 polo-box domain binding; Plk1 PBD binding of FITC phosphopeptide, fluorescence polarization; Potency, µM, most hits filed as inhibitors; 360,000 compounds, 2.8% hits; note: series mostly up to about 57 µM; nearly all actives have a fitted effect of over 65% in size
BAZ2B inh: inhibitors of human BAZ2B bromodomain; AlphaScreen BAZ2B-H3K14Ac peptide displacement; Potency, µM (top dose mostly 114 µM), usual class: inhibitors; 360,000 compounds, 4.4% hits; AID 504333; note: nearly all actives have a fitted effect of over 60% in size
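Compounds, titrated to a top concentration of 110 uM, were incubated 30 min at room temperature with preformed BAZ2B/acetyl-K14 H3 peptide complex (50 nM each). Proximity signal was measured by AlphaScreen after 20 min with beads.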
ALOX12 inh: blocks human arachidonate 12S-lipoxygenase. 580,000 compounds, 1.1% hits. Potency, µM (series often up to 108 µM), actives largely listed as inhibitors. purified 12hLO, xylenol orange hydroperoxide absorbance
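Hydroperoxide product was detected by ferrous iron/xylenol orange as the 573 to 405 nm absorbance ratio. Arachidonic acid at 40 uM (final) was turned over for 30 min at room temperature by 150 nM human 12hLO, pH 7.0 Hepes buffer, after 15 min compound preincubation.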
JMJD2A Tudor inh: blocks the human JMJD2A Tudor domain. O75164. AlphaScreen JMJD2A-Tudor / H3K4me3 peptide binding. Potency, µM (highest dose often 114 µM), hits mostly inhibitors. 390,000 compounds, 4.4% hits. AID 504339; note: nearly all actives have a fitted effect of over 50% in size
G9a inh: blocks human histone lysine methyltransferase G9a | 350,000 compounds, 8.8% hits | Potency, µM (highest dose often 102 µM), hits mostly inhibitors | G9a H3K9 monomethylation, AlphaScreen, 2 h; note: nearly all actives have a fitted effect of over 75% in size
Target sequence (Q96KQ7 913-1193 limits assumed): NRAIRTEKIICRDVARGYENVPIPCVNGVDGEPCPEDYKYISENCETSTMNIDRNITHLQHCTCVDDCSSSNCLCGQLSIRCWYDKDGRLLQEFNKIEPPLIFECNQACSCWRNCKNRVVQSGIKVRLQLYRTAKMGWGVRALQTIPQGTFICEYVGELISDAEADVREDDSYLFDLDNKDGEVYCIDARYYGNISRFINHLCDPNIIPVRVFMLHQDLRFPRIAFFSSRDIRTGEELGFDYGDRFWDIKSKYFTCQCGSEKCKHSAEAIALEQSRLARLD
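G9a (20 nM) was preincubated 15 min with compound, then reacted 2 h at room temperature with 500 nM biotin-H3K9 peptide and 20 µM SAM. Monomethyl-H3K9 detected by AlphaScreen using anti-H3K9me1 antibody.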
HP1b chromo inh: blocks HP1-beta chromodomain binding to methylated histone tails | AlphaScreen HP1-beta / biotin-H3K9me3 peptide binding | Potency, µM (top dose mostly 114 µM), hits mostly inhibitors | 390,000 compounds, 0.56% hits; note: nearly all actives have a fitted effect of over 70% in size
Target sequence (P83916 whole entry, looked up): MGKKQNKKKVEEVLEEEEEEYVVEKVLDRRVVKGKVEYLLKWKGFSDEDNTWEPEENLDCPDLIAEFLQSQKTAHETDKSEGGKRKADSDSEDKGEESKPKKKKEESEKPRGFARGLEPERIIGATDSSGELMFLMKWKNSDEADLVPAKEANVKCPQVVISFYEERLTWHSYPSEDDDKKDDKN
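AlphaScreen: HP1-beta (50 nM) preformed 30 min with biotin-H3(1-18)K9me3 peptide (50 nM) in PBS pH 7.4, 0.01% Tween-20. Compound added for 30 min at RT, then streptavidin donor/nickel chelate acceptor beads (10 ug/mL) for 30 min.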
Large screens that a line does not name were inactive. Calls come from the whole dose curve; as a rule, active = well fitted curve in the direction sought with a large enough effect; inconclusive = small, poorly fitted or top-dose-only effect, or another doubt; inactive = no such curve, though single readings can be large; an effect the other way counts as inactive or inconclusive.

COc1ccc(N2CCN(C(=O)COC(=O)c3ccc(C)o3)CC2)cc1	G9a inh 50µM
Cc1ccc(OCC(O)CN2CCN(c3ccccn3)CC2)c(C)c1 (configuration not stated)	ALOX12 inh inconclusive, G9a inh 50µM
O=C(O)c1ccc2c3n(nc2c1)-c1ccc(Cl)cc1CO3	BAZ2B inh inconclusive, G9a inh 50.1µM
Cc1ccc(NC(=O)COC(=O)Cn2cnc3ccccc32)cc1S(=O)(=O)N(C)C	G9a inh 50µM
COc1ccc(NC(=O)C2=C(C)Nc3nc(SCc4ccccc4C)nn3C2c2ccc(Br)cc2)cc1 (configuration not stated)	none (no result: PLK1 PBD inh)
NS(=O)(=O)c1cccc(NC(=O)CCSc2ccc(Cl)cc2)c1	PLK1 PBD inh 12µM, ALOX12 inh inconclusive, G9a inh 1.4µM
O=C(O)c1ccc2[nH]c3c(c2c1)CSCC3	PLK1 PBD inh inconclusive, G9a inh inconclusive (no result: ALOX12 inh)
CN1CCN(C(=O)c2ccc(CS(=O)Cc3ccc(Cl)cc3)o2)CC1 (configuration not stated)	none
O=c1c2ccccc2nc(-c2ccccc2)n1/N=C/c1ccc([N+](=O)[O-])cc1	none
Nc1cccc(C2=Nc3cccc4cccc(c34)N2)c1	G9a inh 25µM
O=C1C(=O)N(CCOCCO)C(c2ccccn2)/C1=C(\O)c1ccccc1 (configuration not stated)	BAZ2B inh inconclusive, ALOX12 inh inconclusive, JMJD2A Tudor inh inconclusive, G9a inh 18µM
CCOc1cc(CNc2ccc(N(C)C)cc2)cc(Br)c1OCC(=O)NC(C)(C)C	BAZ2B inh 14µM, JMJD2A Tudor inh 40µM, G9a inh 5µM, HP1b chromo inh 14µM
O=c1ccnc(Sc2ncccc2[N+](=O)[O-])[nH]1	PLK1 PBD inh 27µM, ALOX12 inh inconclusive, G9a inh inconclusive
CCOc1cccc(C(c2c[nH]c3ccccc23)c2c[nH]c3ccccc23)c1O	ALOX12 inh 4µM (no result: PLK1 PBD inh, BAZ2B inh, JMJD2A Tudor inh, G9a inh, HP1b chromo inh)
O=S(=O)(c1ccc(F)cc1)c1nc(-c2ccco2)oc1Nc1ccc(F)cc1	BAZ2B inh inconclusive, ALOX12 inh inconclusive, G9a inh 50µM
CCc1ccc(NS(=O)(=O)c2[nH]ncc2C(=O)OC)cc1	BAZ2B inh inconclusive, JMJD2A Tudor inh 56µM, G9a inh 2.5µM (no result: PLK1 PBD inh)
Cn1nnnc1Sc1ncnc2scc(I)c12	JMJD2A Tudor inh 79.4µM (no result: PLK1 PBD inh, BAZ2B inh, ALOX12 inh, G9a inh, HP1b chromo inh)
O=C(N[C@H]1C/C=C\C[C@@H](CC(=O)N(CCO)Cc2ccccc2)C(=O)N[C@H](Cc2c[nH]c3ccccc23)COC1=O)OCC1c2ccccc2-c2ccccc21	ALOX12 inh inconclusive, JMJD2A Tudor inh inconclusive (no result: BAZ2B inh, G9a inh)
CC1=C/C(=C/N(C)C)C(=O)O1	G9a inh inconclusive
COc1cc(OC)cc(C(=O)NC(=S)Nc2ccc(N3CCCC3)cc2)c1	BAZ2B inh inconclusive, ALOX12 inh 45µM, JMJD2A Tudor inh inconclusive, G9a inh 10µM, HP1b chromo inh inconclusive
CCCc1cc(=O)[nH]c(SC(C)C(=O)Nc2ccc3c(c2)OCCO3)n1 (configuration not stated)	none
O=C(c1c[nH]c(C(=O)N2CCN(c3ccccc3F)CC2)c1)c1cccc(Cl)c1Cl	G9a inh inconclusive
CC(C)Oc1ccc(CNC(=O)c2ccc3c(c2)N(C)CCS3)cc1	BAZ2B inh inconclusive, JMJD2A Tudor inh inconclusive, G9a inh 56µM
Cc1ccc(C(=O)OCC(=O)Nc2ccc3c(c2)OCO3)cc1S(=O)(=O)N1CCOCC1	none
COc1ccc(-c2ccc(C#N)c(SCC(=O)NCc3ccco3)n2)cc1OC	ALOX12 inh inconclusive (no result: G9a inh)
Cc1cc(C)c(CNC(=O)c2nc(-c3cccc(O)c3)cc3c2ccn3C(C)C)c(=O)[nH]1	none (no result: PLK1 PBD inh, BAZ2B inh, JMJD2A Tudor inh, G9a inh, HP1b chromo inh)
O=C1NC(=O)C2(N1)C(=O)c1cccc3cccc2c13 (configuration not stated)	PLK1 PBD inh 11µM (no result: BAZ2B inh, JMJD2A Tudor inh, G9a inh, HP1b chromo inh)
O=[N+]([O-])c1cc(C(F)(F)F)ccc1NCCc1c[nH]c2ccc(O)cc12	BAZ2B inh 40µM, JMJD2A Tudor inh 22µM, G9a inh inconclusive, HP1b chromo inh inconclusive
CC(C)(O)c1ccccc1CC[C@@H](SCC1(CC(=O)O)CC1)c1cccc(/C=C/c2ccc3ccc(Cl)cc3n2)c1	PLK1 PBD inh inconclusive, JMJD2A Tudor inh 79.4µM (no result: BAZ2B inh, ALOX12 inh, G9a inh)
CC(=O)c1cccc(OCc2cc(C(=O)N3C[C@H]4CC[C@H]3C4)no2)c1	none
CC1=CCC2C(=O)N(C(C)c3ccccc3)C(=O)C2C1 (configuration not stated)	none
Cc1nc2ccccc2c(=O)n1/N=C/c1ccc2ccccc2c1O	BAZ2B inh inconclusive, JMJD2A Tudor inh inconclusive, G9a inh 28µM
CN1CC2(CCN(S(C)(=O)=O)CC2)CC1C(=O)N1CCOCC1 (configuration not stated)	none (no result: PLK1 PBD inh, BAZ2B inh, JMJD2A Tudor inh, G9a inh, HP1b chromo inh)
O=[N+]([O-])c1cccnc1Sc1ccc(F)cc1	JMJD2A Tudor inh inconclusive, HP1b chromo inh inconclusive (no result: BAZ2B inh, G9a inh)
Cc1ccccc1OCc1ccc(-c2nc(C#N)c(N3CCC(C(N)=O)CC3)o2)o1	BAZ2B inh inconclusive, ALOX12 inh inconclusive, JMJD2A Tudor inh inconclusive, G9a inh 10µM (no result: PLK1 PBD inh)
O=c1c2ccccc2nc(COc2ccccc2)n1/N=C/c1ccc(O)cc1O	BAZ2B inh inconclusive
O=C1CCCC(=O)C1C(=O)C1CCN(S(=O)(=O)c2ccccc2)CC1	PLK1 PBD inh inconclusive, JMJD2A Tudor inh 56.2µM, HP1b chromo inh inconclusive
COc1cccc(OCc2cc(=O)n3cc(C)sc3n2)c1	none (no result: PLK1 PBD inh)
CCOc1ccc(NC2c3ccccc3C(=O)N2Cc2ccc3c(c2)OCO3)cc1 (configuration not stated)	BAZ2B inh 16µM, JMJD2A Tudor inh 45µM, G9a inh 35µM, HP1b chromo inh inconclusive
COc1ccccc1N1CCN(C(=O)c2ccc(CSc3ccccc3)cc2)CC1	BAZ2B inh inconclusive
FC(F)(F)c1cccc(-n2cccc2/C=N/n2cnnc2)c1	ALOX12 inh 14.1µM, G9a inh inconclusive
O=C(/C=C/c1ccc(C(F)(F)F)cc1)N1CCN(Cc2ccccc2)CC1	none (no result: PLK1 PBD inh, BAZ2B inh, JMJD2A Tudor inh, G9a inh, HP1b chromo inh)
CN1CCN(Cc2ccc(OCc3ccccc3)cc2)CC1	ALOX12 inh inconclusive
Cc1ccc(S(=O)(=O)N2CCN(C(=O)COC(=O)c3ccc(O)cc3)CC2)c(C)c1	JMJD2A Tudor inh 89µM
Cc1cccc(NC(=O)c2ccc(-c3ccccc3[N+](=O)[O-])o2)c1	BAZ2B inh inconclusive, JMJD2A Tudor inh inconclusive
CC1=C(c2ccc(C(C)C)cc2)S(=O)(=O)N=C1N1CCN(C(=O)c2ccco2)CC1	PLK1 PBD inh 26.7µM, JMJD2A Tudor inh 44.7µM
